The list is not random: actives were taken first. Their share in the collection is about 22%.
LmPK inhibitor – inhibitors of Leishmania mexicana pyruvate kinase; purified LmPK, Kinase-Glo ATP luminescence, 1 h; Potency, µM (highest dose often 57.5 µM), inactives show at the highest dose activity change, negative = inhibition, hits mostly inhibitors; actives 0.37% (n = 290,000); AID 1721; further: potency means the concentration at half of the fitted maximal effect; on the % scale 0 is the no-effect control and ±100 the full control effect
Target sequence (Q27686 whole entry, looked up): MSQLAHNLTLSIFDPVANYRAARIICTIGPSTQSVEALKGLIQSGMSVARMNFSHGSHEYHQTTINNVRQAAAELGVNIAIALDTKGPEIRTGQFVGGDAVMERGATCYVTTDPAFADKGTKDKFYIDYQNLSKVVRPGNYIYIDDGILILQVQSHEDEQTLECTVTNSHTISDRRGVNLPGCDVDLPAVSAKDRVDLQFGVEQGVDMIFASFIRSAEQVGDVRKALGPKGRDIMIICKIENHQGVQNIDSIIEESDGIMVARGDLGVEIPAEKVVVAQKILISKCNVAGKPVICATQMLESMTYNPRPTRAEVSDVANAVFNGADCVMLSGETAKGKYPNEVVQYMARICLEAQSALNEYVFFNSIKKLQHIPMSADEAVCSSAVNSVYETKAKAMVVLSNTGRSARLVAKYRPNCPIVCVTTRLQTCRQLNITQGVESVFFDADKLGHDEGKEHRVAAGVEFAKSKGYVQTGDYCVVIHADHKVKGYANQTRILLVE
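Kinase-Glo luminescence read after 1 h RT reaction of 0.1 nM LmPK with 0.5 mM PEP and 0.1 mM ADP. Activity scaled between uninhibited and enzyme-free controls.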
Pf growth 48h – inhibits P. falciparum growth in the first generation, 48 h; actives 5.9% (n = 310,000); Potency, µM (titrated, usually from 28.7 µM), without a hit: at the highest dose activity change, negative = inhibition, most hits filed as inhibitors; P. falciparum luciferase growth in erythrocytes, 48 h; further: potency means the concentration at half of the fitted maximal effect; on the % scale 0 is the no-effect control and ±100 the full control effect
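Parasite viability was followed by luminescence of a genomically integrated firefly luciferase. Cultures held 0.1% parasitemia at 2% hematocrit (final), incubated under 5% CO2 at 37 C.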
Cycloheximide cs – affects cycloheximide protein synthesis inhibition readout, counter-screen | cell reporter, cycloheximide protein synthesis inhibition counterscreen | max response, % | actives 12% (n = 300,000); in the data active means max response mostly above about 13%, no sharp cut-off; inactive means mostly below about 14%; further: read at 38.3 µM for the half of the compounds with a filed dose; 0% is about no effect
Pf growth 96h – P. falciparum growth inhibition at 96 hour, primary screen for plastid delayed-death inhibitors; P. falciparum luciferase reporter growth, 96 h; Potency, µM (top dose mostly 28.7 µM), without a hit: at the top dose activity change, negative = inhibition, most hits filed as inhibitors; actives 6.9% (n = 320,000); AID 504834; further: potency means the concentration at half of the fitted maximal effect; on the % scale 0 is the no-effect control and ±100 the full control effect
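Parasite growth measured via integrated firefly luciferase reporter in P. falciparum. Infected erythrocytes at 2% hematocrit, 0.05% parasitemia final were treated 96 hours at 37 C under 5% CO2, and luminescence was read.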
Shiga toxin inh – Shiga toxin inhibition. actives 9.2% (n = 290,000). inhibition, % at 38.7 µM. AID 2315. Vero cells, Shiga toxin protein synthesis inhibition reporter; in the data active means inhibition mostly above about 28%, no sharp cut-off; inactive means mostly below about 43%; further: 0% is about no effect
* marks the source's active call; other numbers are inactive results; i = inactive; ? = inconclusive; / = not tested or not shown; + = active, no number; [ ] = another dose, or the depositor's remark. Unless noted, the call rests on the fitted dose curve; in most records, active means well fitted inhibition curve with a large enough effect; inconclusive means small, poorly fitted or top-dose-only effect, or another doubt; inactive means no such curve, though single readings can be large or run the other way.

SMILES	LmPK inhibitor	Pf growth 48h	Cycloheximide cs	Pf growth 96h	Shiga toxin inh
CN1CCN(S(=O)(=O)c2ccc(NS(=O)(=O)c3ccccc3)cc2)CC1	0%	8%	15	44%	-1
COCCNC(=O)CN(C(=O)CCC(=O)Nc1ccccn1)c1ccc(C)cc1C	-5%	-17%	-2	-12%	1
CCOc1ccc(C(=O)OC2CCCN(C)C2)cc1 (stereo not drawn)	-1%	-6%	10	10µM*	37
O=C1NC(=O)/C(=C/c2cc3c(cc2Br)OCO3)S1	-15%	25%	8	?	-3
CC1CCc2c(sc3ncn(Cc4ccc(C(=O)O)cc4)c(=O)c23)C1 (stereo not drawn)	3%	8%	0	26%	16
CNc1nc(Cl)nc(Nc2ccccc2)n1	2%	0%	40*	?	45*
O=C(N/N=C/C=C/c1ccccc1)c1cc2c(ccc3ccccc32)o1	1%	22%	-1	87%	-19
COc1ccc(OC)c(CNC(=O)CCC(=O)N2Cc3cccc(OC)c3Oc3ncccc32)c1	1%	-25%	8	?	2
COc1ccc(-c2nn(-c3ccccc3)cc2/C=C/C(=O)N2CCOCC2)cc1OC	-1%	?	0	?	60
COc1cccc(N2CCc3c(C)nc4ccc(Cl)cc4c32)c1	5%	13µM*	-4	12µM*	-11
CCOC(=O)NN=C1c2ccccc2-c2ccccc21	-2%	25%	-1	10µM*	11
CC(C(=O)O)n1c2ccccc2c2cnn(C)c(=O)c21 (stereo not drawn)	2%	1%	-2	126%	-6
CC(/C=N/N1CCN(c2ccccc2)CC1)=C\c1ccccc1	-17%	56%	-1	88%	-11
CC(C)Cn1c(-c2nn(C)cc2Cl)n[nH]c1=S	13µM*	13%	-1	2%	-15
COc1ccc(S(=O)(=O)CCC(=O)NCc2ccc(C)o2)cc1	9%	16%	-2	-9%	5
O=C(Nc1ccccn1)c1ccc2ccccc2n1	?	-19%	66*	-1%[5.75 µM]	81*
Cn1c(=O)n(CC(=O)N2CCC3(CC2)OCCO3)c(=O)c2ccccc21	-3%	43%	4	1.7µM*	-13
CCOc1ccc(CNC(=O)CCS(=O)(=O)c2ccc3c(c2)oc(=O)n3C)cc1	-8%	12%	-10	?	-8
O=c1[nH]c(CN2CCN(c3ccccc3O)CC2)nc2scc(-c3ccccc3Cl)c12	6%	5.2µM*	-3	9.3µM*	20
O=C(c1cccc(COc2ccc(Cl)cc2Cl)c1)N1CCN(c2ccccn2)CC1	1%	194%	92*	23%	+
O=C(NCc1csc(-c2ccccc2)n1)c1cc(F)cc2c1OCOC2	5%	64%	45*	55%	83*
Cc1cccc(C)c1NC(=O)CNC(=O)c1c(-c2ccccc2)noc1C	/	-25%	/	-6%	/
Cc1ccccc1N1CC(C(=O)Nc2ccc(S(=O)(=O)N3CCOCC3)cc2)CC1=O (stereo not drawn)	-1%	-16%	-6	36%	-5
CCN(CC)C(=O)CCSc1nnc(-c2ccncc2)o1	-4%	16%	-3	47%	-7
CCCN1CNc2c(c(=O)[nH]c(=S)n2CCc2ccc(OC)c(OC)c2)C1	0%	-18%	-8	40%	-2
SMILES	LmPK inhibitor	Pf growth 48h	Cycloheximide cs	Pf growth 96h	Shiga toxin inh
O=C(NCc1ccco1)c1cccc(Br)c1	45%	48%	-1	?	/
O=C(NN=C1c2ccccc2-c2ccccc21)c1ccccc1	21%	-1%	-3	8.3µM*	-21
CCCCc1nnc(SCC(=O)Nc2nccs2)n1C	4%	23%	2	10µM*	15
CC1CC(C)CN(CCCNS(=O)(=O)c2ccc3c(c2)oc(=O)n3C)C1 (stereo not drawn)	3%	-2%	-3	10µM*	-6
O=C(Nc1ccc(Cl)cn1)c1cccc(S(=O)(=O)N2CCCC2)c1	7%	-9%	14*	-2%	41*
Nc1nnc(SCc2ccccc2Cl)s1	1%	25%	24	0%	35
Cn1c(CC(=O)Nc2ccc(Cl)c(Cl)c2)nnc1SCC(=O)Nc1nccs1	4%	/	1	-17%	-5
Cc1ccc(NC(=O)COC(=O)C2CSC3(C)CCC(=O)N23)cc1S(=O)(=O)N1CCOCC1 (stereo not drawn)	-1%	-4%	9	-17%	-13
COc1cc2c(=O)n(Cc3ccccc3)c(=O)n(CC(=O)NCc3ccco3)c2cc1OC	6%	?	-2	3.7µM*	-7
Cc1ccccc1CCNC(=O)c1ccc(Cl)c(S(=O)(=O)N2CC(C)OC(C)C2)c1 (stereo not drawn)	/	13µM*	/	13µM*	/
Clc1ccc2nc(CSc3nc4ccccc4o3)cn2c1	-1%	93%	37*	?	129*
O=C(NCc1cccc(Cl)c1)c1ccc2ccccc2n1	-4%	-9%	-4	14%	-5
Clc1ccc2nc(CSc3nnc4ccccn34)cn2c1	-8%	115%	38*	82%	92*
COc1ccccc1C1=NNC(=Nc2cccc(S(=O)(=O)N(C)C)c2)SC1	8%	1.9µM*	3	?	-5
COc1cccc(OCc2cc(C(=O)N3CCC(C(O)C(C)C)CC3)no2)c1 (stereo not drawn)	-2%	?	23	?	6
O=C(/C=C/c1ccco1)c1ccccc1O	?	26%	33*	-6%	59*
CCc1n(CC(O)COC2CCCCC2)c2ccccc2[n+]1C (stereo not drawn)	2%	2.6µM*	6	?	-3
O=C1CSC(=S)N1c1ccc(F)cc1	1%	-4%	-1	19%	-12
O=C(O)c1[nH]c2ccccc2c1C(c1cc(Br)ccc1O)c1c(C(=O)O)[nH]c2ccccc12	0%	?	-2	?	-17
CCc1c(C(=O)Nc2ccc(OC)c(Cl)c2)[nH]c(C)c1C(C)=O	-1%	12µM*	-1	-6%	5
O=C(CN1C(=O)/C(=C\c2ccccc2Cl)Oc2ccccc21)NCc1cccnc1	1%	-13%	9	-37%	-17
O=C(c1cccc(COc2cccc3ccccc23)c1)N1CCCC1	1%	47%	40*	142%	47*
CCOc1ccc(C(=O)NCC(=O)OCc2nnc(-c3ccccc3)o2)cc1OCC	/	-3%	/	?	/
COc1cc(C2/C(=C(/O)c3ccccc3)C(=O)C(=O)N2c2ccccn2)ccc1O (stereo not drawn)	11%	18%	-2	40%	-16
COCCOc1ccc(C(F)(F)F)cc1NC(=O)COC(=O)c1c(C)noc1C	9%	9.3µM*	-5	4.7µM*	-5
CCOc1ccc(C(=O)N/N=C(/C)C2C(=O)c3ccccc3C2=O)cc1	-3%	12%	1	?	-1
COc1ccc(CCNC(=O)C2CC(c3cc(C(F)(F)F)cc(C(F)(F)F)c3)=NO2)cc1 (stereo not drawn)	0%	-9%	-2	7%	-2
COc1ccc(/C=C/C(=O)c2ccc(C)c([N+](=O)[O-])c2)cc1O	0%	19%	46*	0%	79*
CN1C(=O)NC(=O)/C(=C\C=C\c2ccccc2[N+](=O)[O-])C1=O	0%	15%	24*	139%	31
CCN(CC(=O)Nc1c(F)cccc1F)C(=O)C1CCN(c2ncnc3sc(C)c(C)c23)CC1	/	10µM*	/	?	/
